Our source for the outcome values is PubChem BioAssay (NCATS).

The source made the active and inactive calls. Calls come from the whole dose curve; as a rule, active = well fitted curve in the direction sought with a large enough effect; inconclusive = small, poorly fitted or top-dose-only effect, or effect the other way, or another doubt; inactive = no such curve, though single readings can be large or run the other way.

The test is described as follows: qHTS for inhibitors of adenylyl cyclases using a fission yeast platform: a pilot screen against the NCATS LOPAC library (AID 1347410). As to conditions: S. pombe CHP2027, fbp1-GFP fluorescence, 18 h, yeast expressing mammalian AC9 and human GNAS; series mostly up to 57.5 µM. The text has this: PI: Charles S. Hoffman Ph.D
Boston College, 140 Commonwealth Ave., Chestnut Hill, MA
Assay Development and Screening Technology Laboratory (ADST)
National Center for Advancing Translational Sciences (NCATS), Rockville, MD
National Institute of Health (NIH), Bethesda, Maryland
The fission yeast Schizosaccharomyces pombe uses a cAMP signaling pathway to link glucose-sensing to Protein Kinase A activity in order to regulate cell growth, sexual development, gluconeogenesis, and exit from stationary phase. Here, we describe the successful functional expression of all ten mammalian adenylyl cyclase (AC) genes, along with the human GNAS G-alpha gene in this organism. By measuring expression of a PKA-repressed fbp1-GFP reporter together with direct measurements of intracellular cAMP levels, one can detect both basal AC activity from all ten AC genes as well as GNAS-stimulated activity from eight of the nine transmembrane ACs (tmACs; AC2-AC9).
Further confirmation and validation of active compounds lead to the identification of diphenyleneiodonium chloride (DPI) as an inhibitor of basal AC activity. This fluorescence based fbp1-GFP-GNAS screening technology could facilitate the development of therapeutic compounds that target GNAS or the ACs, an area in which there is significant unmet need.
The gain-of-signal output is not substantially affected by cytotoxic compounds within the library.
Getz RA, et al., A fission yeast platform for heterologous expression of mammalian adenylyl cyclases and high throughput screening, Cellular Signaling, 2019, 60: 114-121. doi.org/10.1016/j.cellsig.2019.04.010.
PROTOCOL TABLE (as described by Inglese J, Shamu CE and Guy RK. 2007)
SEQUENCE No. (e.g., 1, 2, 3, etc.); […] (e.g., Cells, Incubation, Reagent, etc.); VALUE; DESCRIPTION.
1; Dispense growth medium; 2 uL; black, clear bottom, low base, 1536-well Aurora assay plate.
2; Compounds and control; 23 nL; Kalypsis pin tool (Wako USA) equipped with a 1536-well pin head to transfer to the assay plates.
3; Dispense yeast cells; 2 uL; CHP2027 cells.
4; Incubation; 18 hours (dark at 30C); Non-humidified microbial incubator.
5; Detector; 425V; Fluorescence; laser scanning cytometry.
NOTES (numbers refer to Sequence numbers above)
1. S. pombe growth medium EMM containing histidine, lysine, and uracil was initially dispensed into the assay plate to avoid yeast contamination using a Multidrop Combi dispenser (Thermo Fisher Scientific).
2. 10 mM stock solution of DPI (Sigma-Aldrich D2926) dissolved in DMSO was used as a 16-point dose response positive control, while 1.11 mM DPI stock solution was used as a single point max response positive control. Solvent DMSO was used as the negative control. Control DPI was transferred as a single-dose (column 3; rows 1-32; 1.11 mM stock), and multi-dose (column 4; rows 1-32; 10mM stock; 1:1.5 dilution; 16pnt titration) positive controls. Vehicle control DMSO was pinned into column 1-2, rows 1-32. Lopac compounds were pinned into columns 5-48 resulting to a final concentration range 57 µM to 78.4 nMControl DPI stock (10 mM) was prepared by dissolving 10 mg in 3.18 mL DMSO; while 1.11 mM DPI stock was prepared by mixing 100 uL of 10 mM DPI with 800 uL DMSO. To create the control plates, we initially start with a 384-well compound working plate. With a repeater pipette, (a.) 16 uL/well of 1.11 mM DPI was added to column 3; (b.) 16 uL/well of DMSO was added into rows 2-16 of column 4; (c.) 50 uL/well of DPI added to rows 1 and 2 of column 4; (d.) 32 uL serial dilution (two-thirds-fold) from rows 2 to 16 of column 4 with manual pipette. From the 384-well compound working plate, 7 uL of respective control compound was transferred to respective columns of the 1536-well compound plate using a multichannel pipette.
3. S. pombe CHP2027 (AC9-GNAS-PDE4D2) expressing fbp1-GFP cells were grown at 30C in EMM medium containing histidine, lysine, and uracil. […]
Take `CSc1ccccc1N1CCN(CCCCCC(=O)NC2CCCc3ccccc32)CC1` (stereo not given): the outcome was inactive.
The value for `CC(C)(C=O)Cc1cc(C(C)(C)C)c(O)c(C(C)(C)C)c1` was “inactive”.
The value for `CCCCCCCCCCCCCCCCCC(=O)OC(CC(=O)O)C[N+](C)(C)C` (stereo not given) was “inactive”; that for `COc1ccc(/C=C2\COc3ccc(C)cc3C2=O)cc1O` was “inactive”; that for `Fc1cccc(/C=N/N=C/c2cccc(F)c2)c1` was “inactive”.
For the compound `Oc1ccc(C2CNCc3sccc32)cc1O` (stereo not given), the compound was classed as inactive.
The value for `O=C1NC(=O)/C(=C/c2ccc(-c3ccc(F)cc3O)o2)S1` was “inactive”; that for `O=[N+]([O-])c1ccc(CSc2ncnc3c2ncn3[C@@H]2O[C@H](CO)[C@@H](O)[C@H]2O)cc1` was “inactive”; that for `N.N.N.N.N.N.N.N.N.N.N.N.N.N.O.O.[Ru+4].[Ru+5].[Ru+5]` was “inactive”.
The value for `CC(C)Cc1ccc([C@H](C)C(=O)O)cc1` was “inactive”; that for `Cc1cc2c(cc1Cl)N(C(=O)Nc1ccc(Oc3cccnc3C)nc1)CC2` was “inactive”.
The value for `CC(=O)N[C@H](C(=O)O)C(C)(C)SN=O` was “inactive”; that for `CCN(CC)c1ncnc2c1ncn2[C@@H]1O[C@H](COP(=O)(O)OP(=O)(O)C(Br)(Br)P(=O)(O)O)[C@@H](O)[C@H]1O` was “inactive”.
For `CNC(=O)[C@H]1O[C@@H](n2cnc3c(NCc4ccc(N)cc4)ncnc32)[C@H](O)[C@@H]1O`, the compound was classed as inactive.
The value for `COc1ccc(C(=O)/C(Cc2cc(OC)c(OC)c(OC)c2)=C(\C(=O)O)c2ccc3c(c2)OCO3)cc1` was “inactive”; that for `COc1ccccc1CN[C@@H]1CCCN[C@@H]1c1ccccc1` was “inactive”.
The value for `NC(=O)C(=O)O` was “inactive”; that for `COc1ccc(/C=C/c2nc(NCCCN(C)C)c3ccccc3n2)cc1` was “inactive”.
The value for `CCCCCCCCc1ccc(-c2ccc(C(=O)O)cc2)cc1` was “inactive”; that for `O=P(O)(O)C(Cl)(Cl)P(=O)(O)O` was “inactive”; that for `O=C(Nc1ccc2[nH]ncc2c1)C1CCC1` was “inactive”.
For `CN1CCc2cccc3c2C1Cc1ccc(O)c(O)c1-3` (stereo not given), the call was inactive.
The value for `CCOC(=O)C1=C(C)NC(C)=C(C(=O)OCC)C1c1c(F)c(F)c(F)c(F)c1F` was “inactive”; that for `COc1cc(OC)c(/C=C2/C(=O)Nc3ccccc32)c(OC)c1` was “inactive”; that for `NCCCCCCCCCCN` was “inactive”.
The value for `NC(CCCP(=O)(O)O)C(=O)O` (stereo not given) was “inactive”; that for `COC(=O)c1c(C)[nH]c(C)c1C(=O)c1ccccc1Cc1ccccc1` was “inactive”.
The value for `O=C(O)CC1CCCc2ccccc2C1O` (stereo not given) was “inactive”; that for `CC[C@@H](C)[C@H]1O[C@]2(CC[C@H]1C)C[C@@H]1C[C@@H](CC=C(C)[C@@H](O[C@H]3C[C@H](OC)[C@@H](O[C@H]4C[C@H](OC)[C@@H](O)[C@H](C)O4)[C@H](C)O3)[C@@H](C)C=CC=C3CO[C@@H]4[C@H](O)C(C)=C[C@@H](C(=O)O1)[C@]34O)O2` was “inactive”.
Turning to `COC1=C(OC)C(=O)c2ccccc2C1=O`, the compound was classed as inactive.
The value for `O=C1NC(=O)c2c1c(-c1ccccc1)cc1[nH]c3ccc(O)cc3c21` was “inactive”; that for `NC[C@@H]1O[C@H](C23CC4CC(CC(C4)C2)C3)Cc2c1ccc(O)c2O` was “inactive”; that for `OC[C@H]1O[C@@H](n2cnc3c(NC4CCCCC4)ncnc32)[C@H](O)[C@@H]1O` was “inactive”.
The value for `OCC1O[C@H](O)C(Cl)C(O)C1O` (stereo not given in full) was “inactive”.
The value for `CC(C)(C)c1ccc(S(=O)(=O)/C=C/C#N)cc1` was “inactive”; that for `COc1ccc(-c2cc(=O)c3c(O)c(OC)c(OC)cc3o2)cc1O` was “inactive”; that for `Nc1nc(OCC2CCCCC2)c2[nH]cnc2n1` was “inactive”.
Regarding `Cn1c(=O)c2[nH]c(-c3ccccc3)nc2n(C)c1=O`, the result was inactive.
The value for `COC(=O)C1=C(C)NC(C)=C(C(=O)OC)C1c1cccc(NC(=O)NCCCN2CCC(c3cccc(OC)c3)CC2)c1` was “inactive”.
The value for `CC(C)(NS(=O)(=O)c1ccc(Oc2ccc(F)cc2)cc1)C(=O)NO` was “inactive”.
